The source made the active and inactive calls. Rule for the calls: active = hit-call score of the fitted dose curve at least 0.9, where 1 is the maximum; inactive = score below 0.9.
Target: Heat shock factor protein 1 (Homo sapiens) (UniProt Q00613)
Assay: ATG_HSE_CIS: Attagene CIS-FACTORIAL HepG2 Assay for human Heat Shock Transcription Factor 1 (HSE) (AID 2282953)
Details: HepG2 HSE cis-reporter, Attagene RNA transcription; actives raise or lower the signal
Description: ATG_CIS is a cell-based, multiplexed-readout assay that uses HepG2, a human liver cell line, with measurements taken at 24 hours after chemical dosing in a 24-well plate.ATG_HSE_CIS is one of 52 assay component(s) measured or calculated from the ATG_CIS assay. It is designed to make measurements of mRNA induction, a form of inducible reporter, as detected with fluorescence intensity signals by Reverse transcription polymerase chain reaction (RT-PCR) and Capillary electrophoresis technology.Data from the assay component ATG_HSE_CIS was analyzed into 1 assay endpoint. This assay endpoint, ATG_HSE_CIS, was analyzed with bidirectional fitting relative to DMSO as the negative control and baseline of activity. Using a type of inducible reporter, measures of mRNA for gain or loss-of-signal activity can be used to understand the reporter gene at the transcription factor-level as they relate to the gene HSF1. Furthermore, this assay endpoint can be referred to as a primary readout, because this assay has produced multiple assay endpoints where this one serves a reporter gene function. To generalize the intended target to other relatable targets, this assay endpoint is annotated to the dna binding intended target family, where the subfamily is heat shock protein.
Human liver HepG2 cells are transiently transfected with multiple reporter transcription units (MRTUs) in 6-well plates using FuGene 6 reagent (Roche; 3 ml FuGene/1 mg DNA). The MRTU constructs are regulated by a cis-regulating element (promoter). […] A major difference between the CIS and TRANS system is that in CIS activities of endogenous TFs are measured, whereas the TRANS assay evaluates changes in activities of exogenous, chimeric NR-Gal4 proteins. […] At the end of 24 hour incubation, total RNA was isolated using TriZol reagent (Invitrogen). The isolated RNA is then reverse-transcribed using oligo(dT) primer and Mo-MLV reverse transcriptase (Invitrogen) with DNAse I (Ambion) treatment for 30 min. The one-tenth of the produced cDNA was amplified by PCR using Taq DNA polymerase (Invitrogen) and two reporter sequence-specific primers. The PCR products were fluorescently labeled by primer extension with 6-arboxyfluorescein (6-FAM) 5'-labeled reporter sequence-specific primer (2 min at 95 C, 20 s at 68 C and 10 min at 72 C) and these products were digested with 5U of HpaI (New England Biolabs) for 2h at 37 C. The fragments were purified using Qiaquick PCR columns (Qiagen), analyzed on an ABI 3130xL genetic analyzer (Applied Biosystems) with peak positions identified by using a set of X-rhodamine (ROX)-labeled MapMarker1000 molecular weight standards (BioVentures). The raw capillary electrophoresis data was processed using Attagraph software (Attagene).

Chain of Heat shock factor protein 1 (Homo sapiens) (Q00613 whole entry, looked up): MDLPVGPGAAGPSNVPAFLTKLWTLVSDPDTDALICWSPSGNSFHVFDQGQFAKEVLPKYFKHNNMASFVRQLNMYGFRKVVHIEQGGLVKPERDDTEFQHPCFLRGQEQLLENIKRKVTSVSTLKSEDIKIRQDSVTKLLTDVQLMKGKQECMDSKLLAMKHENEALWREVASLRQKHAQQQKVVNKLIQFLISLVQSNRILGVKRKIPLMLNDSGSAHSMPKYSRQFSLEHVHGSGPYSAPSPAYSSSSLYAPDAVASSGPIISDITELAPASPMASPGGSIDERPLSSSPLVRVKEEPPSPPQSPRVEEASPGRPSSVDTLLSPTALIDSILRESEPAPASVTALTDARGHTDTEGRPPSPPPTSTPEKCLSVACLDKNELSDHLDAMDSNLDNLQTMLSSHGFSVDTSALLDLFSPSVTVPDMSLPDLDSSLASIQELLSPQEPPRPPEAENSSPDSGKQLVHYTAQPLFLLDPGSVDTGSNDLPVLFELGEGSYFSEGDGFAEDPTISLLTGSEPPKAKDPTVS

SMILES	outcome	AC50
CCCCCCC#CC(=O)OC	inactive	
O=C(O)CN(CCN(CC(=O)O)CC(=O)O)CCN(CC(=O)O)CC(=O)O	inactive	
O=S(=O)(O)NC1CCCCC1	inactive	
OCCN1CCNCC1	inactive	
CCCCCC=CCC(=O)OC	inactive	
CCC(=O)OCc1ccccc1	inactive	
C[C@]12CC[C@H]3[C@@H](CCC4=CC(=O)CC[C@@]43C)[C@@H]1CC[C@@H]2C(=O)CO		60.1 µM (active)
C#C[C@]1(O)CC[C@H]2[C@@H]3CCC4=Cc5oncc5C[C@]4(C)[C@H]3CC[C@@]21C		58.2 µM (active)
CC(=O)OCCC(C)CC(C)(C)C (stereo not given)	inactive	
Clc1sc(Cl)c(Cl)c1Cl	inactive	
CC1=CC(=O)NS(=O)(=O)O1	inactive	
CC(C)(C)NC(N)=O	inactive	
CC(CCO)CCc1ccccc1 (stereo not given)	inactive	
CC(=O)OCc1ccc2c(c1)OCO2	inactive	
OC[C@H]1O[C@H](O[C@]2(CCl)O[C@H](CCl)[C@@H](O)[C@@H]2O)[C@H](O)[C@@H](O)[C@H]1Cl	inactive	
Clc1nc(C(Cl)(Cl)Cl)c(Cl)c(Cl)c1Cl		53.9 µM (active)
CCCC(=O)c1cc(O)c(O)cc1O	inactive	
O=C(O)c1ccc([N+](=O)[O-])cc1	inactive	
Clc1cccc(Cl)n1	inactive	
CC(C)(C#N)c1cc(Cn2cncn2)cc(C(C)(C)C#N)c1	inactive	

SMILES	outcome	AC50
[Ca+2]	inactive	
BrC1CCC(Br)C(Br)CCC(Br)C(Br)CCC1Br (stereo not given)	inactive	
CCC(O)CO (stereo not given)	inactive	
CC(CC(C)(C)C)CC(C)(C)CC(C)(C)C (stereo not given)	inactive	
O=C(O)Cc1cccc2ccccc12	inactive	
CC(C=O)Cc1ccc(C(C)C)cc1 (stereo not given)	inactive	
CC(C#N)(CCC(=O)O)N=NC(C)(C#N)CCC(=O)O (stereo not given)	inactive	
ClCCCl	inactive	
O=P(c1ccccc1)(c1ccccc1)c1ccccc1	inactive	
Nc1ccc(F)c([N+](=O)[O-])c1	inactive	
O=C(COc1ccc(Cl)cc1)N1CCN(Cc2ccc3c(c2)OCO3)CC1		151 µM (active)
CCc1c(C)cc(N)c(CC)c1N	inactive	
CC(=O)[C@H]1CC[C@H]2[C@@H]3CC=C4C[C@@H](O)CC[C@]4(C)[C@H]3CC[C@]12C	inactive	
CN(CCOc1ccc(CC2SC(=O)NC2=O)cc1)c1ccccn1 (stereo not given)	inactive	
O=C1CCCCCCCCCCCCCCO1	inactive	
CC1CC(OC(=O)c2ccccc2O)CC(C)(C)C1 (stereo not given)	inactive	
CC[Si](OC(C)=O)(OC(C)=O)OC(C)=O	inactive	
O=CCCc1ccccc1	inactive	
Cc1ccc(C=O)cc1	inactive	
COc1ccc(Cl)cc1C	inactive	
